# Experimental data: publication PMC5540273 (PLoS ONE, 2017)
# Legend:
# DCAMKL2 = test system: T1, DCAMKL2
# T1 construct: gene DCLK2
# 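Also: kd values determined as follow-up on hits from a single-replicate KINOMEscan panel screen.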
smiles,measurement,setting,value
c1ccc(-c2ccnc3[nH]ccc23)cc1 [SB-693578],Kd,CSNK1G1,> 10 µM
COc1cccc(C2=C(Nc3cc(Cl)c(O)c(Cl)c3)C(=O)NC2=O)c1 [SB-390767],Kd,CSNK1G1,> 10 µM
NS(=O)(=O)c1cccc(N/C=C2\C(=O)Nc3ccc(S(=O)(=O)Cc4c(Cl)cccc4Cl)cc32)c1 [GSK398099],Kd,DAPK1,> 10 µM
Cn1cnc2c(N)ncnc21 [SKF-97623],Kd,DAPK1,> 10 µM
Cc1nccc(-c2c(-c3ccc(F)cc3)ncn2CCCN2CCOCC2)n1.Cl [SB-282975],Kd,DAPK2,> 10 µM
CC(=O)c1c(C)c2cnc(Nc3ccn(C)n3)nc2n(C2CCCC2)c1=O,Kd,DCAMKL2,> 10 µM
